High-throughput results deposited in PubChem by several laboratories.
NCOA3 inh – inhibits human SRC3 coactivator | Q9Y6Q9 | HEK293 GAL4-SRC3 luciferase reporter, luminescence | inhibition, % at 3.6 µM | 360,000 compounds, 0.17% hits | AID 588352;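 active = inhibition above a per-campaign cutoff, the mean of all compounds plus 3 SD, cut at about 60% in these data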;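 note: 0% = DMSO-treated cells and 100% = gossypol-treated cells at 36 µM; higher means less SRC3-driven luciferase light from the GAL4 reporter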
SRC2 inh – human SRC2 (NCOA2) inhibition; inhibition, % at 9 µM; Q15596; 370,000 compounds, 0.17% hits; HEK293 GAL4-SRC2 luciferase reporter, luminescence;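 active = inhibition above the mean inhibition of all tested compounds plus 3 SD, set per campaign, cut at about 52% in these data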;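 note: 0% = DMSO treated cells and 100% = cells given Gossypol at 36 µM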
NR5A2 inv ag – suppresses constitutive activity of human LRH-1; AID 602396; O00482; inhibition, % at 3.6 µM; 360,000 compounds, 0.13% hits; HEK293T StAR-luciferase reporter, LRH-1 transfected, 24 h;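 active = inhibition above the mean inhibition of all tested compounds plus 3 SD, cut at about 73% in these data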;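 note: 0% = DMSO wells and 100% = reporter-only cells lacking LRH-1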
Gli-Sufu block – antagonists of Gli-Sufu signaling; Sufu-KO-LIGHT fibroblasts, Gli luciferase reporter luminescence; inhibition, % at 5 µM; 340,000 compounds, 0.74% hits;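 active = inhibition above about 55%, limit read from the data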;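 note: 0% = DMSO-treated cells and 100% = wells with medium but no cells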
NCOA1 inh – inhibits human SRC1 coactivator. Q15788. HEK293 GAL4-SRC1 luciferase reporter, luminescence. inhibition, % at 3.6 µM. 360,000 compounds, 0.12% hits. AID 588354;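 active = inhibition above the campaign mean plus 3 SD, with each screening campaign given its own cutoff, cut at about 60% in these data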;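 note: 0% = DMSO treated cells and 100% = gossypol at 36 µM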
Active calls of the source: *. Sampled rows, rich in hits. Any-hit rate of the full collection: about 0.83%.

O=C(CCCN1C(=O)S/C(=C\c2ccccc2)C1=O)NNC(=O)c1ccccc1O was read as NCOA3 inh 71*, SRC2 inh 78*, NR5A2 inv ag 42, Gli-Sufu block 36 and NCOA1 inh 60.
For COC(=O)c1cccc(N2C(=O)C[C@](Sc3ccc(OC)cc3)(C(=O)N3CCOCC3)[C@H]2c2ccc(OC)cc2)c1 the results were SRC2 inh -9.
`C=CCn1c(C)cc(C(=O)CN2C(=O)c3ccccc3S2(=O)=O)c1C` gave NCOA3 inh 88*, NR5A2 inv ag 88*, Gli-Sufu block 89* and NCOA1 inh 87*.
`Oc1c(N=Nc2ccccn2)ccc2ccccc12` gave NCOA3 inh -50, SRC2 inh -21, NR5A2 inv ag -3, Gli-Sufu block 82* and NCOA1 inh -45.
COc1ccc(NC(=O)c2cc([N+](=O)[O-])ccc2O)cc1 was read as NCOA3 inh 53, SRC2 inh 76*, NR5A2 inv ag 20, Gli-Sufu block 43 and NCOA1 inh 51.
For O=C(CCCN1C(=O)/C(=C/c2ccccc2Cl)SC1=S)NNC(=O)c1cccnc1 the results were NCOA3 inh 18, SRC2 inh 79*, NR5A2 inv ag 20, Gli-Sufu block -17 and NCOA1 inh 18.
For CCCCNC(=O)c1ccc(N2CCOCC2)c(NS(=O)(=O)c2ccc(OC)cc2)c1 the results were NCOA3 inh 11, SRC2 inh 0, NR5A2 inv ag -2, Gli-Sufu block 4 and NCOA1 inh 10.
`COc1ccc(NC(=O)c2cccc([N+](=O)[O-])c2)cc1` gave NCOA3 inh -36, SRC2 inh -35, NR5A2 inv ag 2, Gli-Sufu block -31 and NCOA1 inh -31.
For O=C(O)c1ccccc1C(=O)Nc1ccc(Oc2cccc3ccccc23)cc1 the results were NCOA3 inh 71*, SRC2 inh 89*, NR5A2 inv ag 62, Gli-Sufu block 12 and NCOA1 inh 56.
For CN1/C(=C\C=C2/SC(=S)NC2=O)C(C)(C)c2ccccc21 the results were NCOA3 inh 20, SRC2 inh 34, NR5A2 inv ag 27, Gli-Sufu block 71* and NCOA1 inh 23.
`Oc1cccc2cc(Nc3ccccc3)cnc12` gave NCOA3 inh 69*, SRC2 inh 14, NR5A2 inv ag 90* and NCOA1 inh 57.
Oc1ccccc1N=Nc1ccccc1O was read as NCOA3 inh 69*, SRC2 inh 21, NR5A2 inv ag 36, Gli-Sufu block 87* and NCOA1 inh 34.
For COC(=O)CCn1nnc(-c2cccs2)n1 the results were NCOA3 inh 3, SRC2 inh -4, NR5A2 inv ag 6, Gli-Sufu block 1 and NCOA1 inh -30.
`CCOc1ccc(CCNC(=O)CCC(=O)Nc2ccc3nc(N4CCN(C)CC4)cc(C)c3c2)cc1OCC` gave NCOA3 inh 9, SRC2 inh -4, NR5A2 inv ag -21, Gli-Sufu block 4 and NCOA1 inh -12.
`N#Cc1c(NC(=O)CCCC(=O)O)sc2c1CCCCC2` gave NCOA3 inh -13, SRC2 inh 61*, NR5A2 inv ag -27, Gli-Sufu block -16 and NCOA1 inh -66.
C=CC(=O)N1C/C(=C/c2ccccc2)C(=O)/C(=C\c2ccccc2)C1 was read as NCOA3 inh -164, SRC2 inh 67*, NR5A2 inv ag 70, Gli-Sufu block -1 and NCOA1 inh inactive.
`CCCCCCCn1c2c(c(=N)c3c1CCC3)CCCC2` gave NCOA3 inh 79*, SRC2 inh 33, NR5A2 inv ag 84*, Gli-Sufu block 90* and NCOA1 inh 44.
Screening N=c1c2c(n(Cc3ccc(F)cc3)c3c1CCC3)CCC2 returned NCOA3 inh 50, SRC2 inh 16, NR5A2 inv ag 74*, Gli-Sufu block 47 and NCOA1 inh 36.
COC(=O)[C@]12C[C@H](CC(=O)NCC34CC5CC(CC(C5)C3)C4)C(=O)N(Cc3ccco3)C1=C[C@H](C(C)(C)C)O[C@@H]2C was read as SRC2 inh -2.
`COc1ccc(CN2C[C@]3(C=C(C)Cn4c(=O)n(-c5ccccc5)c(=O)n43)N=C2NC(=O)c2ccccc2)c(OC)c1` gave SRC2 inh -11.
c1ccc(CN2CCC(Nc3ncnc4sccc34)CC2)cc1 was read as NCOA3 inh 15, SRC2 inh -3, NR5A2 inv ag -1, Gli-Sufu block -15 and NCOA1 inh 17.
`Cc1ccc(NS(=O)(=O)c2ccc(-c3ccc(=O)[nH]n3)o2)cc1N(C)C` gave NCOA3 inh 0, SRC2 inh 5, NR5A2 inv ag 24, Gli-Sufu block -14 and NCOA1 inh 5.
`COc1ccc(CCNC(=O)C2CCN(S(=O)(=O)c3cccc4nsnc34)CC2)cc1OC` gave NCOA3 inh 4, SRC2 inh -7, NR5A2 inv ag 2, Gli-Sufu block 4 and NCOA1 inh -10.
COc1ccc(C)cc1NS(=O)(=O)c1ccc(NC(=O)CN(c2cc([N+](=O)[O-])ccc2C)S(C)(=O)=O)cc1 was read as NCOA3 inh 38, SRC2 inh 37, NR5A2 inv ag 27, Gli-Sufu block 11 and NCOA1 inh 10.
For COc1ccc(-n2c(-c3ccccc3)nnc2-c2ccc(Cl)cc2)cc1 the results were NCOA3 inh -15, SRC2 inh -31, NR5A2 inv ag 5, Gli-Sufu block 4 and NCOA1 inh -1.
Screening Cc1ccnc2c1ccc1cccnc12 returned NCOA3 inh -50, SRC2 inh 52, NR5A2 inv ag 71, Gli-Sufu block 92* and NCOA1 inh 7.
CC(C)Cn1c(N)c(C(=O)CSc2ccc3c(c2)OCCO3)c(=O)n(C)c1=O was read as NCOA3 inh 44, SRC2 inh 9, NR5A2 inv ag 10, Gli-Sufu block 64* and NCOA1 inh 33.
`COCCn1c(C)cc(C(=O)COC(=O)c2cccnc2SC)c1C` gave NCOA3 inh -59, SRC2 inh -61, NR5A2 inv ag -75, Gli-Sufu block -53 and NCOA1 inh -73.
`COC(=O)[C@]12C[C@H](CC(=O)NCc3cccs3)C(=O)N(Cc3ccco3)C1=C[C@H](C(C)(C)C)O[C@@H]2C` gave SRC2 inh -43.
Screening CCc1cc2c(=O)[nH]c(-c3ccccn3)nc2s1 returned NCOA3 inh -95, SRC2 inh -55, NR5A2 inv ag -96, Gli-Sufu block 58* and NCOA1 inh -102.
For CCCCNC(=O)C[C@H]1C[C@@]2(C(=O)OC)C(=C[C@H](C3CCCC3)O[C@@H]2C)N(Cc2ccco2)C1=O the results were SRC2 inh -1.
For Cc1cccc(/C=C(\c2nc3ccccc3[nH]2)S(=O)(=O)c2ccccc2)c1 the results were NCOA3 inh 17, SRC2 inh 64*, NR5A2 inv ag 44, Gli-Sufu block -18 and NCOA1 inh -37.
`CC(C)c1cc(C(C)C)c(S(=O)(=O)N2CCC(c3cn4ccccc4n3)CC2)c(C(C)C)c1` gave SRC2 inh -12.
For N#Cc1cc2ccncc2c2ccccc12 the results were NCOA3 inh 20, SRC2 inh 27, NR5A2 inv ag -7 and NCOA1 inh 29.
